# Laboratory results: PubChem BioAssay AID940 (Emory University Molecular Libraries Screening Center, 2007)
# Values joined by “and” are separate entries in the source; they are usually repeats but may differ in a detail not shown here. Equal entries are not always repeated. Hit rate of the full screen: of about 260,000 compounds, about 2,200 (0.85%) were called active.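 The calls were made as follows: active = compounds whose cAMP rise, as percent of the full-agonist control response, exceeds 60; inactive = the rest.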 The sample as a whole holds a higher share of actives than the screen did. Some compounds were tested as several samples or in several runs, with calls that do not always agree.
# Biological target: Prostaglandin E2 receptor EP2 subtype (Homo sapiens) (UniProt P43116)
# Sequence (P43116 whole entry, looked up): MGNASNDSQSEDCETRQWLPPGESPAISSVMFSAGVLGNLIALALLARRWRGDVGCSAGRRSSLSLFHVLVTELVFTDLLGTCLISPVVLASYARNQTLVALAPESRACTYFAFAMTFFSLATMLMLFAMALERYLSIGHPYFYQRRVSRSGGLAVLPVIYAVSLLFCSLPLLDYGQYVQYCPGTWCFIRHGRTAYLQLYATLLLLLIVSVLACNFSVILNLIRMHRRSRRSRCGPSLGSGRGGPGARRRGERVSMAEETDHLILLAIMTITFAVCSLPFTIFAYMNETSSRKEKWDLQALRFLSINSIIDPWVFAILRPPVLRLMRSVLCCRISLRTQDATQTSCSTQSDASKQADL
# Assay: EP2 receptor modulators, cAMP readout, primary screen, cell-based, HTRF cAMP, PGE2 stimulation (AID 940);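 also: rat C6 glioma line stably carrying human EP2 under a CMV promoter; the protocol text gives 20 µM as final concentration; 100% = response of wells given 1 µM PGE2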
# Details: EP2-expressing cells, cAMP HTRF FRET, PGE2 co-stimulation; at 25 µM; stronger effect = higher value
row,Compound,induction
1,CCCN(CC)c1nc2c(C)cccn2c(=O)c1/C=C1\SC(=S)N(CCCOC)C1=O,23% (inactive)
2,Cc1ccccc1C(=O)Nc1ccc(N2CCCCCC2)cc1,-79.9% (inactive)
3,COc1ccc(CN2CCCCC2C)cc1OC (stereo unspecified),1.32% (inactive)
4,CCC(c1nnnn1C(C)(C)C)N(Cc1ccccc1)Cc1cc2ccc(C)cc2[nH]c1=O (stereo unspecified),12.1% (inactive)
5,CCCc1nn(CC(=O)NC2CC2)c(=O)c2cc3ccsc3n12,-12% (inactive)
6,CCN1CCCC1CN(Cc1ccccn1)Cc1cccn1-c1ccncc1 (stereo unspecified),7.11% (inactive)
7,CCOc1ccc(/C=N/NC(=O)C(C)Sc2ccccn2)cc1OCC (stereo unspecified),13.9% (inactive)
8,NC(=O)Cn1c(=O)oc2ccccc21,8.45% (inactive)
9,CCCCCCn1c(SCC(=O)c2ccccc2)nc2c1c(=O)[nH]c(=O)n2C,-0.64% (inactive)
10,CSc1ccccc1C(=O)Nc1cccc(C(C)=O)c1,10.1% (inactive)
11,COc1ccc(N(C(C)C(=O)N2CCN(C)CC2)S(C)(=O)=O)cc1 (stereo unspecified),-14.6% (inactive)
12,O=C(Nc1ccccc1N1CCCCC1)c1ccc2nccnc2c1,87.1% (active)
13,Cc1noc(C)c1CSCC(=O)Nc1nc2ccc(Oc3ccccc3)cc2s1,-9.73% (inactive)
14,Cn1c(C(=O)O)ccc1S(=O)(=O)N(Cc1ccccc1)Cc1ccccc1,21.3% (inactive)
15,COc1cccc(CN2CCN(C(=O)c3ccccn3)[C@@H](C)C2)c1,-14.5% (inactive)
16,COc1ccc2cc(C)c3nn(CC(=O)N4CCC(C)CC4)c(=O)n3c2c1,-70.2% (inactive)
17,Cc1ccc(-n2c(SCC(=O)Nc3ccc4c(c3)OCO4)nnc2-c2ccccn2)cc1,4.01% (inactive)
18,Fc1ccc(N2N=C(c3cccs3)CC2c2ccco2)c(F)c1 (stereo unspecified),63.6% (active)
19,CSc1nc2ccccc2c(=O)n1Cc1ccc(F)cc1,80.8% (active)
20,CCn1c(COc2ccc(Br)cc2)nnc1SCC(=O)NCc1ccccc1,19.8% (inactive)
21,CCNC(=O)c1c(O)c2cccc3c2n(c1=O)CC3,60.8% (active)
22,COc1ccc(C2CC(c3cccs3)=NN2c2ccc(F)cc2)cc1OC (stereo unspecified),13.2% (inactive)
23,COc1cccc(NC(=O)C(C)Oc2ccccc2)c1 (stereo unspecified),9.01% (inactive)
24,O=C(N1CCC(n2nnc3ccccc3c2=O)CC1)C1(c2ccccc2)CCCC1,-7.6% (inactive)

row,Compound,induction
1,O=c1c2ccccc2c(-c2ccccc2)nn1Cc1ccccc1,66.7% (active)
2,Cc1nn(C(C)C)c(C)c1CN(C)CCOc1ccccc1,-30.9% (inactive)
3,Cc1occc1-c1nnc(SCC(=O)Nc2ccc3c(c2)OCO3)n1Cc1ccco1,25.1% (inactive)
4,CCc1ccc2[nH]c(=O)c(CN(Cc3ccc(F)cc3)Cc3nnnn3C(C)(C)C)cc2c1,62.5% (active)
5,CC1CCN(c2nc3c(c(=O)[nH]2)CCN(Cc2cn(CC(=O)O)c4ccccc24)C3)CC1,-3.4% (inactive)
6,COc1cc(C)c(-c2csc(NC(=O)C3(C)CCCO3)n2)cc1C (stereo unspecified),-62.2% (inactive)
7,NC(=S)N/N=C/c1coc2cc(Cl)ccc2c1=O,5.33% (inactive)
8,Cc1ccc(CN(Cc2cc3c(C)ccc(C)c3[nH]c2=O)Cc2nnnn2C2CCCC2)cc1,38.9% (inactive)
9,CCCC(=O)Nc1ncnc2c1ncn2C1O[C@@H]2COP(=O)(O)O[C@H]2[C@H]1OC(=O)CCC (stereo partly specified),107% (active)
10,CCn1c(=O)oc2cc(S(=O)(=O)N3CCCN(C(C)=O)CC3)ccc21,-12.2% (inactive)
11,Clc1c(-c2nnc(-c3ccc(N4CCOCC4)cc3)o2)sc2ccccc12,-13.2% (inactive)
12,CCn1nnnc1SCC(=O)Nc1cccc(C(C)=O)c1,-7.36% (inactive)
13,CCC(c1nnnn1C1CCCCC1)N(Cc1cccs1)Cc1cc2cc(C)cc(C)c2[nH]c1=O (stereo unspecified),75.2% (active)
14,CCOc1ccc(OCC)c(NC(=O)CSc2ncnc3sc(C)c(C)c23)c1,40.1% (inactive)
15,O=P(O)(CP(=O)(c1ccccc1)c1ccccc1)c1ccccc1O,-5.29% (inactive)
16,Cc1ccc(Nc2ccc(C(N)=O)cc2[N+](=O)[O-])cc1,-57.7% (inactive)
17,COc1ccc(C2(C(=O)N3CCC(n4cnc5cccnc54)CC3)CCCC2)cc1,11.4% (inactive)
18,CC(C)n1c(SCC(=O)Nc2ccccc2N2CCCCC2)nc2c1c(=O)n(C)c(=O)n2C,9.15% (inactive)
19,Fc1ccc(CSc2nnc(-c3cc4c(s3)-c3ccccc3CC4)o2)cc1,1.98% (inactive)
20,Cn1c(=O)c2c(nc(SCC(=O)Nc3ccccc3N3CCCCC3)n2C)n(C)c1=O,67.3% (active) and 23.3% (inactive)
21,COC(=O)[C@H]1CCc2ccccc2N1C(=O)c1ccccc1F,8.05% (inactive)
22,CC(C)n1c(=O)oc2cc(S(=O)(=O)N3CCCC(C(N)=O)C3)ccc21 (stereo unspecified),-51.2% (inactive)
23,C=C(C)Cn1c(N2CCC(C)CC2)nc2c1c(=O)[nH]c(=O)n2C,-6.93% (inactive)
24,COCC(=O)Nc1nnc(Cc2ccccc2)s1,-1.1% (inactive)

row,Compound,induction
1,CCOC(=O)C1=C(CNC2CCCCC2)NC(=O)NC1c1cc(C)ccc1C (stereo unspecified),34.3% (inactive)
2,COC(=O)[C@H]1CCc2ccccc2N1C(=O)C1CCC1,-15.3% (inactive)
3,CCOC(=O)c1sc2nc(C)[nH]c(=O)c2c1C,15.6% (inactive)
4,Cc1ccc2[nH]c(=O)c(CN(CCc3ccccc3)Cc3nnnn3C3CCCCC3)cc2c1,71.2% (active)
5,CCc1nn(CC(=O)NC(C)c2ccccn2)c(=O)c2cc3ccsc3n12 (stereo unspecified),-14.5% (inactive)
6,CCN1CCN(C(=O)[C@H]2C[C@@H](c3ccc(OC)c(OC)c3)NS(=O)(=O)N2C)CC1,-8.26% (inactive)
7,COc1ccc(CN(Cc2cn[nH]c2-c2ccc(O)cc2)CC2CCCO2)cc1 (stereo unspecified),18.7% (inactive)
8,Cc1ccc(-c2c(C)[nH]n3c(=O)c4c(nc23)CCC4)cc1,-89.9% (inactive)
9,O=C(CCn1c(SCC(=O)c2ccccc2)nc2ccccc2c1=O)NCc1ccc(F)cc1,11.2% (inactive)
10,COC(=O)C1=C(C)N(C)C(=S)NC1c1ccccc1 (stereo unspecified),-3.11% (inactive)
11,COc1ccc2c(c1)C(C)=CC(C)(C)N2C(=O)Nc1ccccc1,43% (inactive)
12,COC(=O)Cn1cnc2sc(C(=O)OC)c(C)c2c1=O,-5.66% (inactive)
13,Cc1ccc(N(C(=O)Cn2nnc3ccccc32)C(C(=O)NC2CCCC2)c2ccsc2)cc1 (stereo unspecified),20.6% (inactive)
14,CN1CC(c2ccccc2)C2(CCN(Cc3ccccc3)CC2)C1 (stereo unspecified),-9.74% (inactive)
15,COc1cccc(/C(O)=C2/C(=O)C(=O)NC2c2cccs2)c1 (stereo unspecified),4.28% (inactive)
16,Cc1ccc2nc(NC(=O)c3c(O)c4cccc5c4n(c3=O)CC5)sc2c1,-11.9% (inactive)
17,O=Cc1ccc(Oc2cccc(C(F)(F)F)c2)nc1,16.6% (inactive)
18,O=C(c1cccs1)N1CCCC(c2nc(-c3ccc(F)cc3)no2)C1 (stereo unspecified),-45.6% (inactive)
19,C=CCNC(=O)CN1CCC(c2ccccc2F)CC1,-47.4% (inactive)
20,CCc1ccccc1NC(=O)/C(=C/c1ccccc1)c1ccccc1,65.2% (active)
21,CC1(C)Cc2c(C#N)c(SCc3nc4ccccc4[nH]3)nc(N3CCOCC3)c2CO1,-21.7% (inactive)
22,CN(C)Cc1ccc(F)cc1Sc1cc(Cl)ccc1Cl,75.3% (active)
23,CCc1ncc(CNC2(c3ccc(Cl)cc3)CCC2)cn1,-47% (inactive)
24,CCNc1nc(C)c([N+](=O)[O-])c(C)c1C#N,68.9% (active)

row,Compound,induction
1,CCCCOc1ccc(-c2nnc(-c3ccco3)o2)cc1,66.9% (active)
2,O=C(COc1ccc(Cl)cc1)Nc1ccccc1CO,-10.2% (inactive)
3,CC(=O)c1ccc2c(ccc3ccccc32)c1,-39.4% (inactive)
4,O=C(CN1CCCCCC1)N1c2ccccc2Sc2ccc(C(F)(F)F)cc21,41.5% (inactive)
5,CSc1ncnc2sc(C)c(C)c12,68.5% (active)
6,COc1ccc(-c2ccc(SCC(=O)N3c4ccccc4CCc4ccccc43)nn2)cc1OC,28.9% (inactive)
7,CCC(=O)Oc1cccc(C(=O)Nc2ccc(-c3nnc(-c4ccco4)o3)cc2)c1,-19% (inactive)
8,CCN(CC)CCN(Cc1cc2cccc(C)c2[nH]c1=O)C(=S)NCCOC,-15.8% (inactive)
9,Cc1nc2ccccc2c(C)c1C(=O)c1ccc(F)cc1,11.7% (inactive)
10,COc1ccc2[nH]cc(CCNC(=O)C3CCN(c4nc5ccccc5n4C)CC3)c2c1,-102% (inactive)
11,CC(C)(C)c1cc(P(=O)(c2ccccc2)c2ccccc2)ccc1O,66.9% (active)
12,Cc1nc(S(=O)(=O)c2ccc(Cl)cc2)c(N2CCCCC2)o1,-42.2% (inactive)
13,Cc1nn(CC(=O)NC2CCCC2)c(=O)c2cc3sccc3n12,1.55% (inactive)
14,CCc1ccccc1NC(=O)Cc1cn(C)c2ccccc12,23.9% (inactive)
15,CNCC(O)c1ccc(O)c(O)c1 (stereo unspecified),68.4% (active)
16,CC[C@H]1OC(=O)[C@H](C)[C@@H](O[C@H]2C[C@@](C)(OC)[C@@H](O)[C@H](C)O2)[C@H](C)[C@@H](O[C@@H]2O[C@H](C)C[C@H](N(C)C)[C@H]2O)[C@](C)(O)C[C@@H](C)[C@@H]2N[C@@H](COCCOC)O[C@H]([C@H]2C)[C@]1(C)O,64.2% (active) and 17.8% (inactive)
17,CC(C)Oc1c(Br)cc(Br)cc1/C=N/NC(N)=S,62% (active)
18,C=CC1(C)CC(=O)C2(O)C(C)(O1)C(OC(C)=O)C(O)C1C(C)(C)CCC(O)C12C (stereo unspecified),102% (active)
19,Cc1oc2c(c1CC(=O)NCc1noc(-c3ccccc3)n1)C(=O)CC(C)(C)C2,-16.5% (inactive)
20,CCC1(CC)Cc2ccccc2-c2nc3ccccc3c(=O)n21,22.9% (inactive)
21,CCOC(=O)C1=C(CN2CCCCCC2)NC(=O)NC1c1cccc([N+](=O)[O-])c1 (stereo unspecified),-9.45% (inactive)
22,FC(F)(F)c1cccc(-c2cc3ccccc3nc2N2CCCC2)c1,65.5% (active)
23,Cc1cccc(C(=O)Nc2ccccc2N2CCN(c3ccc(F)cc3)CC2)c1,49.9% (inactive)
24,COc1ccccc1-c1ocnc1C(=O)Nc1ccc(N2CCC(C)CC2)c(C(N)=O)c1,-7.54% (inactive)
